An excerpt weighted towards active compounds, which were near 2% of everything screened.
KCNH2 3.1 inh – KCNH2 3.1 (human) potassium channel inhibition | 0.95% of 340,000 active | U2OS KCNH2 3.1, thallium flux FluxOr; hits give low values | activity change, % (tested at about 1.8 µM) | AID 720553;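 active = maximum activity change below -70%; inconclusive = maximum activity change from -70% to -50%; inactive = maximum activity change above -50%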;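 note: thallium influx rate constant from kinetic fluorescence after stimulation buffer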
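Thallium flux read-out: FluxOr dye with Red40 quencher in HBSS/HEPES, 45 min at RT. Rate constants from kinetic reads were normalized to positive and negative DMSO controls. Cells: U2OS virally expressing the 3.1 isoform.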
Six1-Eya2 inh – blocks human Six1 binding to Eya2 | Q15475+O00167 | AlphaScreen GST-Six1/His-Eya2 binding, biochemical; hits give low values | activity change, % (no concentration beside the values) | AID 651725 | 0.56% of 360,000 active
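Homogeneous AlphaScreen proximity assay pairing GST-Six1 with His-tagged Eya2 (added as 5X mix: 250 nM and 500 nM) in 50 mM Tris pH 8.0, 300 mM NaCl, 1 mM TCEP. Glutathione donor and nickel acceptor beads; 1 h, 37 °C, dark.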
KDM4E inh – JMJD2E (human) inhibition; B2RXH2; JMJD2E catalytic domain, FDH-coupled NADH fluorescence (FDH is formaldehyde dehydrogenase); Potency, µM (top dose mostly 57.1 µM), without a hit: at the highest dose activity change, negative = inhibition, most hits filed as inhibitors; 1.6% of 230,000 active; active = well fitted inhibition curve with a large enough effect, not every such curve was filed as active; inconclusive = small, poorly fitted or top-dose-only effect, or another doubt; inactive = no such curve, though single readings can be large or run the other way;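 note: potency is the fitted concentration of half-maximal effect; 0% = wells with enzyme and -100% = buffer wells without enzyme; nearly all actives have a fitted effect of over 50% in size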
hERG WT inh – blocks the wildtype human KCNH2 potassium channel; U2OS, BacMam KCNH2, thallium flux FluxOr; hits give low values; activity change, % at 1.84 µM; Q12809; 0.37% of 340,000 active; AID 720551;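 active = maximum activity change below -70%; inconclusive = maximum activity change between -70% and -50%; inactive = maximum activity change above -50%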
Target sequence (Q12809 whole entry, looked up): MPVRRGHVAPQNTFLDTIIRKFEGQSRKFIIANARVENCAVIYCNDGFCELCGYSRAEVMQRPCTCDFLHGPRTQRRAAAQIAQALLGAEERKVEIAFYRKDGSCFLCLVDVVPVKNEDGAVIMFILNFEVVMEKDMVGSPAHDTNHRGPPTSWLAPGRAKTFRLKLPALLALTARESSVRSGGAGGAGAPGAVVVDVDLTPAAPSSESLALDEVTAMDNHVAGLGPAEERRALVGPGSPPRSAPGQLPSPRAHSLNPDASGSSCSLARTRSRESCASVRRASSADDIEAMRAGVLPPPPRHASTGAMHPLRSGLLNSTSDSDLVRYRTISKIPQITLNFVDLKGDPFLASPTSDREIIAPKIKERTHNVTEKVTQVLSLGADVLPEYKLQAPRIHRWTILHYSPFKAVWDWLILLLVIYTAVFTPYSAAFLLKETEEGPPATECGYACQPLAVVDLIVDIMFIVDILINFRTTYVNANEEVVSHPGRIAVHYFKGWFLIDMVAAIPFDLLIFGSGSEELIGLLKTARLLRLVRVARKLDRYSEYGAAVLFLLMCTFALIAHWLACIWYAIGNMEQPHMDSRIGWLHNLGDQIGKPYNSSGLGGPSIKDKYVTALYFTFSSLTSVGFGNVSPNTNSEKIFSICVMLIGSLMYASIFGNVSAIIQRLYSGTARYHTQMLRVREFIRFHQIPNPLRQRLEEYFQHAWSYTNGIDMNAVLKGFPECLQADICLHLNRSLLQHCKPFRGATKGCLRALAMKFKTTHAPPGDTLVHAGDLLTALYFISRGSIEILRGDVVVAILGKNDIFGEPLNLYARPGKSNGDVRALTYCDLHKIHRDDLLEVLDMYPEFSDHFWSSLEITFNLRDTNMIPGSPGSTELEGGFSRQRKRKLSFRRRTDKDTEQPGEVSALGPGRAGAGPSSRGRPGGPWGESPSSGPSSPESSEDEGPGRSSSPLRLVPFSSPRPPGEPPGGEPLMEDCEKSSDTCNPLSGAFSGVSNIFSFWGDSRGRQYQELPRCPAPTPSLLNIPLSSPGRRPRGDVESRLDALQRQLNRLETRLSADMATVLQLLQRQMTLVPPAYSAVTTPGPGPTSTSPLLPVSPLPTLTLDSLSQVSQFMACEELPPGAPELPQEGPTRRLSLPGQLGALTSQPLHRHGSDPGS
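U2OS cells were transduced with wild-type KCNH2 virus (2.03 x 10^8 / mL) for 4 h at room temperature, then cultured overnight at 37 C. Thallium flux was read with FluxOr dye. Rate constants were normalized to DMSO controls.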
CtBP-E1A blk – blocks the CtBP interaction with E1A; 0.49% of 340,000 active; activity change, % (concentration not given with the values); AID 651724; AlphaScreen GST-E1A/His-CtBP binding, 1536-well; hits give low values
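Homogeneous bead-based format: GST-tagged E1A captured on glutathione donor beads, His-tagged CtBP on nickel acceptor beads; compounds precede bead addition by 2 h at 37 °C.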
* marks the source's active call; other numbers are inactive results; u = inconclusive; x = not tested or not shown. Cut-off read from the data, not from the text of the source, unless noted: active = activity change below about -65%; inconclusive = mostly about -30% to -63%; inactive = weaker than that. Unless noted, % is set by controls: 0 for no effect and ±100 for the full control effect.

SMILES	KCNH2 3.1 inh	Six1-Eya2 inh	KDM4E inh	hERG WT inh	CtBP-E1A blk
Cc1ccc(C)c(OCC(=O)Nc2ccccc2N2CCCC2)c1	-12	-18	x	5	-14
COc1ccc(Cc2nnc(NN)[nH]c2=O)cc1OC	-5	-91*	x	0	1
Cc1ccc(N(CC(=O)Nc2ccccc2C(=O)NCc2ccco2)S(=O)(=O)c2ccccc2)cc1C	-14	-4	u	2	-13
COC(=O)c1cc(S(=O)(=O)NCC2CCN(Cc3ccc(F)cc3)CC2)c[nH]1	-45	4	x	48	-17
CCOc1ccc(CCN2C(=O)C(=O)N([C@@H](CC(C)C)CN3CCC[C@H]3CN3C(=O)C(=O)NC[C@@H]3Cc3ccc(O)cc3)C[C@@H]2Cc2ccccc2)cc1	x	-10	x	x	0
CN(C)CCNc1oc(COc2ccc(-c3ccccc3)cc2)nc1C#N	-72*	-21	-2%	37	-29
CCc1nc2c(OCc3ccc(F)cc3)cccn2c1N(C)C(=O)c1ccncc1	x	-3	x	x	4
Cc1cccc(C)c1N(CC(=O)N1CCN(c2ccccc2F)CC1)S(C)(=O)=O	-2	3	3%	0	-1
CN1CCN(C(c2ccccn2)c2cc(Cl)c3cccnc3c2O)CC1 (stereo not given)	-3	-89*	25µM*	6	x
COc1ccccc1/C=C\C(=O)NCC(=O)N/N=C/c1cccc(OC)c1O	12	u	x	2	-89*
O=C(O)CN1C(=O)/C(=C/C=C/c2ccccc2)SC1=S	11	0	-3%	x	x
COc1cc(OC)c2c(-c3ccccc3)cc(=O)oc2c1C(CCN1CCOCC1)c1ccc2c(c1)OCO2 (stereo not given)	-32	u	x	1	-26
Cc1ccc(C)c(C(=O)COC(=O)c2cc(S(=O)(=O)N3CCOCC3)ccc2F)c1	2	-7	x	-77*	-5
O=C(N/N=C/c1ccccc1Br)c1ccc(CSc2cccc3cccnc23)cc1	2	-18	u	1	u
CCN1CCN(c2ccc(S(=O)(=O)N3CCCCC3)cc2NC(=O)COc2cc(C)ccc2Cl)CC1	-83*	-25	x	4	-13
CCN(CC)CCCNC(=O)c1[nH]c2ccccc2c1Sc1ccc(Cl)cc1	-111*	0	x	-127*	-6
Nc1cc2[nH]c(=O)c3ccccc3c2cc1Br	7	-21	x	-13	5
CC(C)(C)c1ccc(C(=O)c2c[nH]c(C(=O)NCc3ccco3)c2)cc1	-4	11	4%	0	4
COCCNC(=O)[C@@H]1CCCN1C(=O)C1CCN(S(=O)(=O)c2ccc(C)cc2)CC1	10	3	x	-2	7
COC(=O)c1ccncc1N	9	1	u	-2	-3
CN(C)c1ccc(C=C2SC(=S)N(Cc3ccco3)C2=O)cc1	-28	-3	x	-35	2
O=C(Cn1cnc([N+](=O)[O-])n1)N/N=C/c1ccccc1O	-34	-92*	25µM*	-5	-95*
Cc1ccc(S(=O)(=O)Oc2ccc(/C=N/NC(=O)c3nn(C)cc3Cl)cc2)cc1	-6	-1	-3%	-6	-4
Cc1cccc(C(=O)NC2CC3CCCC(C2)N3S(=O)(=O)c2ccccc2)c1 (stereo not given)	-72*	6	0%	u	8
O=C(NCc1ccco1)/C(=C/c1ccccc1)NC(=O)c1ccco1	-2	7	x	-92*	0
SMILES	KCNH2 3.1 inh	Six1-Eya2 inh	KDM4E inh	hERG WT inh	CtBP-E1A blk
Cc1ccc(S(=O)(=O)NCCC(=O)N2CCCC(C)C2)cc1 (stereo not given)	-7	3	x	-19	0
Cc1ccc(CN2CCN(CCCc3ccccc3)CC2CCO)cc1 (stereo not given)	-75*	-11	8%	10	-2
O=C(/C=C/c1ccc([N+](=O)[O-])cc1)N1CCN(S(=O)(=O)c2ccccc2)CC1	-27	0	x	30	-4
ON(CCc1ccccn1)CCc1ccccn1	-13	u	x	-4	-24
COc1cccc2sc(N3CCN(C(=O)C4COc5ccccc5O4)CC3)nc12 (stereo not given)	2	-29	x	10	0
CCCCCc1cc(=O)oc2c(C(CCN3CCN(c4ccccc4)CC3)c3ccc(N(C)C)cc3)c(OC)cc(OC)c12 (stereo not given)	x	-66*	u	x	-28
COC(=O)C1=C(C)N(Cc2ccc(C)cc2)C(=O)/C1=C\c1ccc(O)c(OC)c1	3	3	-28%	-2	-7
C[C@H](CO)N1C[C@H](C)[C@@H](CN(C)Cc2ccc(Oc3ccccc3)cc2)Oc2ccc(NC(=O)Cn3cnnn3)cc2C1=O	10	-17	x	-273*	-11
COCCCNC(=S)Nc1ccc2c(c1)OCCO2	12	9	0%	-88*	-17
COC(=O)c1[nH]c2ccccc2c1Sc1ccccc1	-14	-1	x	3	x
Cc1ccc(Nc2ccc(N3CCN(c4ccc([N+](=O)[O-])cc4)CC3)nn2)cc1	-109*	0	1%	-86*	x
CN(C(=O)c1cc([N+](=O)[O-])ccc1N1CCCC1)C1CCCCC1	-10	-5	x	-16	-8
CC(C)N(C(=O)c1sc2cc([N+](=O)[O-])ccc2c1Cl)C(C)C	2	-19	-2%	21	-16
COc1ccc(/C=N/NC(=O)c2ccco2)cc1Cn1nc(C)c([N+](=O)[O-])c1C	-16	9	-1%	5	0
O=C1c2c(O)cccc2C(C2OC(CO)[C@@H](O)[C@H](O)[C@H]2O)c2cc(CO)cc(O)c21 (stereo not given in full)	-1	5	x	-31	-1
S=C(NCCc1ccccc1)Nc1cnc2ccccc2c1	8	0	25µM*	-7	x
O=[N+]([O-])c1cc(C(F)(F)F)ccc1NC1CCN(Cc2ccccc2)C1 (stereo not given)	-91*	-4	x	-80*	0
Cc1ccc(C)c(NCC(=O)NNC(=S)Nc2ccccc2)c1	21	-1	-7%	-75*	-1
Cc1nc(N)[nH]c(=O)c1CCCNc1ccc([N+](=O)[O-])cc1	-119*	-4	x	-3	0
O=C(CSc1ccc(-c2ccccn2)nn1)NCc1ccccc1	2	-76*	u	-115*	u
O=C(Nc1ccc(Br)cc1)c1cccc(S(=O)(=O)Nc2ccccn2)c1	x	u	x	-191*	-4
O=C(O)c1cccc2c1-c1ccc(Cl)cc1C2=O	-2	2	x	1	4

Bioassay records (PubChem BioAssay)
